About 83,000 compounds went through this panel and 20% of them were active in at least one assay; those are over-represented in the sample as a whole.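 Note: values are percent growth. 100 is the growth of untreated cells, values between 100 and 0 indicate rising inhibition; between -100 and 0 indicates cell death.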 Values without a mark were called inactive. Active and inactive are the calls of the source. How the source made its calls: active means growth percent below 10; inactive means the rest.
Tested on: HT29 colon
Assay: NCI-60 one-dose screen, 48 h (100 = growth as untreated, 0 = no growth, -100 = all killed)
Conditions: 10 µM unless noted

Row | SMILES | growth
1 | CC(C)(C)c1[nH]nc2c1C(c1cc3ccccc3[nH]c1=O)Nc1cc(C(=O)OCc3ccccc3)ccc1N2 (stereo not drawn) | 62.1%
2 | COc1ccc2nc(-c3c(-c4ccccc4)nc4ncccn34)[nH]c2c1 | 94.1%
3 | O=C1NC(=Nc2ccc(S(=O)(=O)Nc3nccs3)cc2)S/C1=C\c1coc2ccccc2c1=O | 97.6%
4 | CC(C)=CCC[C@](C)(O)[C@H]1CC[C@]2(C)[C@@H]1CC[C@@H]1[C@@]3(C)C/C(=C/c4ccc(Br)cc4)C(=O)C(C)(C)[C@@H]3CC[C@]12C | 77%
5 | O=c1c2sc3ncc(Br)cc3c2ncn1-c1cccc(Cl)c1 | 71.5%
6 | O=Cc1nc2ccccc2[nH]1 | 91%
7 | CCc1ccc(-c2ccc(Nc3ccccc3)nn2)cc1S(N)(=O)=O | 68%
8 | COc1ccc(-c2nc3ccccn3c2-c2nc3ccc(Cl)cc3[nH]2)cc1 | 83.7%
9 | Cn1cc(-c2nc(-c3c[nH]c4ncccc34)cs2)c2ccccc21 | 88.2%
10 | COc1ccc2c(c1)C/C(=C\c1cc(-c3ccc4c(c3)OCO4)n[nH]1)C2=O | 127%
11 | Nc1ccc(Br)cn1 | 104%
12 | Cc1nn(-c2ccc(Br)cc2)c2nc3[nH]c(=O)[nH]c(=O)c3nc12 | 101%
13 | Cn1cc(-c2csc(-c3cn(C(=O)OC(C)(C)C)c4ccccc34)n2)c2cccnc21 | 13%
14 | CC(C)(C)c1ccc(OCCCCCCCN2CCNCC2)cc1 | 6.93% (active)
15 | Nc1ccc(Cl)cn1 | 96.9%
16 | Cc1ccc(-c2nc([P+](c3ccccc3)(c3ccccc3)c3ccccc3)c(N3CCOCC3)o2)cc1 | -0.839% (active)
17 | c1ccc2[nH]c(-c3cc(-c4ccc5c(c4)OCO5)n[nH]3)nc2c1 | 67.5%
18 | Nc1c(C(=O)Nc2cccc(Br)c2)sc2nc3c(cc12)C(=O)CCC3 | 8.17% (active)
19 | COc1cccc(NC(=O)c2sc3nc4c(cc3c2N)C(=O)CCC4)c1 | 4.77% (active)

Row | SMILES | growth
20 | C=C(C)[C@@H]1CC[C@]2(C)[C@H](CC=C3[C@@H]4CC(C)(C)CC[C@]4(C=O)CC[C@]32C)[C@@]1(C)CCCN | 7.12% (active)
21 | CC(C)(C)c1cc(-n2c(-c3ccc(Cl)cc3)nc3cc(C(=O)Nc4ccc(Cl)cc4)ccc32)n[nH]1 | 89.5%
22 | O=c1c(CNc2ccc(S(=O)(=O)Nc3nccs3)cc2)coc2ccccc12 | 101%
23 | COc1cc(-c2cc(-c3nc4ccc(F)cc4[nH]3)[nH]n2)cc(OC)c1OC | 69.3%
24 | O=C1C(Cl)=C(Nc2ccc(S(=O)(=O)c3ccc(NC4=C(Cl)C(=O)c5ccccc5C4=O)cc3)cc2)C(=O)c2ccccc21 | 32.6%
25 | Fc1ccc2nc(-c3cc(-c4ccc5c(c4)OCO5)n[nH]3)[nH]c2c1 | 61.6%
26 | O=c1c(CNc2ccc(S(=O)(=O)Nc3ncccn3)cc2)coc2ccccc12 | 110%
27 | COc1ccc(-c2cc(/C=C/C(=O)c3ccc(N)cc3)[nH]n2)cc1 | 10.4%
28 | COC(=O)[C@]12CC[C@@H](C(=O)/C=C/c3cccnc3)[C@@H]1[C@H]1CC[C@@H]3[C@@]4(C)C/C(=C/c5cccnc5)C(=O)C(C)(C)[C@@H]4CC[C@@]3(C)[C@]1(C)CC2 | -45.5% (active)
29 | NC1(N)C=CC2=C(C=C1)C1(N)C3=C(C=CC(N)(N)C=C3)N2C2(N)C3=C(C=CC(N)(N)C=C3)N1C1=C2C=CC(N)(N)C=C1 | 94.4%
30 | CCCCC(=O)OC1CCCCC1C (stereo not drawn) | 88.2%
31 | COc1ccc(/C=C/C(=O)NCCO)cc1 | 96.1%
32 | COc1ccc2c(c1)C/C(=C\c1cc(-c3cc(OC)c(OC)c(OC)c3)n[nH]1)C2=O | 89.3%
33 | COc1ccc(NC(=O)c2ccc3c(c2)nc(-c2cc4ccccc4[nH]c2=O)n3-c2cc(C(C)(C)C)[nH]n2)cc1 | 106%
34 | COc1ccc2nc(-c3cc(-c4cc(OC)c(OC)c(OC)c4)n[nH]3)[nH]c2c1 | 42.7%
35 | Nc1nc2c(c(=O)[nH]1)C(c1ccc3c(c1)OCO3)C=C(C(=O)O)N2 (stereo not drawn) | 108%
36 | COc1ccc(-c2cc(/C=C/C(=O)c3ccc(OC)c(OC)c3)[nH]n2)cc1 | 1.11% (active)
37 | COc1cc2c(cc1OC)C(=O)/C(=C/c1cc(-c3ccc4c(c3)OCO4)n[nH]1)C2 | -29.5% (active)
38 | COc1cc(-c2cc(-c3nc4ccccc4[nH]3)[nH]n2)cc(OC)c1OC | 69.3%

From PubChem BioAssay (NCI)
